Reference: PubChem BioAssay (Tox21)
Where “and” joins values, the source holds several entries; their conditions need not be identical. Equal values may be shown once. Records with an inconclusive call do not appear. Where a call stands in place of a potency, no number is given. Some compounds were tested as several samples or in several runs, with calls that do not always agree. Calls of active or inactive are those of the source. Unless noted, the call rests on the fitted dose curve; in most records, active means well fitted curve in the direction sought with a large enough effect in the repeat runs; inconclusive means weak or mixed curves; inactive means no such curve, though single readings can be large; an effect the other way counts as inactive or inconclusive.

Key:
[1] = qHTS assay to identify small molecule agonists of the peroxisome proliferator-activated receptor delta (PPARd) signaling pathway - cell viability counter screen (AID 743211); further: nearly all actives have a fitted effect of over 55% in size; further: potency means the concentration at half of the fitted maximal effect
How it was run: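 Multiplexed format: after the 2 h room-temperature LiveBLAzer B/G FRET step, CellTiter-Glo was added to the same wells. Luminescence after 30 min gave cell viability; compound exposure was 17 h at 37C.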

[2] = biological target: Peroxisome proliferator-activated receptor delta (Homo sapiens) (UniProt Q03181); test: qHTS assay to identify small molecule agonists of the peroxisome proliferator-activated receptor delta (PPARd) signaling pathway (AID 743212; calls by dose curve)
How it was run: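 A PPARd-bla HEK293H line with beta-lactamase under an Upstream Activator Sequence is treated with compounds at 37 C. Substrate loading for 2 h at room temperature precedes the fluorescence measurement.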

[3] = biological target: Peroxisome proliferator-activated receptor delta (Homo sapiens) (UniProt Q03181); test: qHTS assay to identify small molecule antagonists of the peroxisome proliferator-activated receptor delta (PPARd) signaling pathway (AID 743215; active means well fitted inhibition curve with a large enough effect in the signal ratio in the repeat runs, not every such curve was filed as active; the % refers to the signal ratio;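 further: cells stimulated with agonist L165041 at 300 nM final during compound exposure; series mostly up to about 62 µM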)
How it was run: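 HEK293H UAS-bla, PPARd; agonist L165041 300 nM final with cpd in DMSO; 37 C 17 h; FRET substrate, RT 2 h; fluorescence intensity.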

[4] = qHTS assay to identify small molecule agonists of the farnesoid-X-receptor (FXR) signaling pathway - cell viability counter screen (AID 743218); further: nearly all actives have a fitted effect of over 45% in size; further: potency means the concentration at half of the fitted maximal effect
How it was run: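 Parallel cytotoxicity test: compound-treated (16 h, 37 C) HEK 293T FXR-bla reporter cells were lysed with CellTiter-Glo and luminescence recorded.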

[5] = qHTS assay to identify small molecule antagonists of the farnesoid-X-receptor (FXR) signaling pathway - cell viability counter screen (AID 743221; active means well fitted cell-killing curve with a large enough effect in the repeat runs, not every such curve was filed as active; further: nearly all actives have a fitted effect of over 50% in size)
How it was run: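 CellTiter-Glo, 30 min RT, luminescence; same wells as the LiveBLAzer FRET read. Cells: FXR-UAS-bla HEK 293T. Treatment: compound with chenodeoxycholic acid 50 uM final, 16 h at 37 C.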

[6] = biological target: Vitamin D3 receptor (Homo sapiens) (UniProt P11473); test: qHTS assay to identify small molecule agonists of the vitamin D receptor (VDR) signaling pathway (AID 743222; calls by dose curve)
How it was run: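 In VDR-bla cells, compound-induced beta-lactamase expression is quantified by FRET substrate fluorescence. Treatment lasts 16 h at 37C; substrate develops 2 h at room temperature.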

[7] = qHTS assay to identify small molecule agonists of the vitamin D receptor (VDR) signaling pathway - cell viability counter screen (AID 743224); further: nearly all actives have a fitted effect of over 50% in size; further: potency means the concentration at half of the fitted maximal effect
How it was run: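 Plated VDR-bla cells (4 h, 37C) received compound, incubated 16 h, then LiveBLAzer substrate 2 h RT; CellTiter-Glo added afterwards, luminescence read at 30 min.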

[8] = qHTS assay to identify small molecule antagonists of the vitamin D receptor (VDR) signaling pathway - cell viability counter screen (AID 743225); further: nearly all actives have a fitted effect of over 50% in size; further: potency means the concentration at half of the fitted maximal effect
How it was run: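 Cytotoxicity toward the VDR-bla HEK 293T line was scored by ATP-based CellTiter-Glo luminescence, read in the wells already used for the beta-lactamase readout after 16 h compound treatment under 3 nM 1-alpha,25-dihydroxyvitamin D3 stimulation.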

[9] = qHTS assay to identify small molecule agonists of the endoplasmic reticulum stress response signaling pathway (AID 1159516; active means well fitted activation curve with a large enough effect in the signal ratio in the repeat runs, not every such curve was filed as active; the % refers to the signal ratio)
How it was run: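 An ESRE-bla HeLa cell assay: compounds were pin-transferred from DMSO onto overnight-plated cells and left 5 hr at 37 C. Substrate was then loaded for 2 hr at room temperature before reading fluorescence at 460 nm and 530 nm.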

[10] = qHTS assay to identify small molecule agonists of the endoplasmic reticulum stress response signaling pathway - cell viability counter screen (AID 1159517; calls by dose curve;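 further: HeLa cells carrying an ER stress response element beta-lactamase reporter; series mostly up to about 61 µM; nearly all actives have a fitted effect of over 50% in size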)
How it was run: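 CellTiter-Glo was added to wells already read for beta-lactamase FRET, and luminescence was recorded 30 min later. Cells: ESRE-bla HeLa, 1,500 per well, compound exposure 5 hr at 37 C.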

[11] = qHTS assay to identify small molecule antagonists of the retinoid-related orphan receptor gamma (ROR-gamma) signaling pathway - cell viability counter screen (AID 1159520); further: nearly all actives have a fitted effect of over 50% in size; further: potency means the concentration at half of the fitted maximal effect
How it was run: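 Tet-on ROR gamma CHO cells (1,000/well) were plated 4 hr, given compounds in DMSO for 2 hr at 37 C, then induced with 1 uM final doxycycline for 16 hr. Viability was read as ATP by CellTiter-Glo luminescence after 30 min.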

[12] = biological target: Nuclear receptor ROR-gamma (Homo sapiens) (UniProt P51449); test: qHTS assay to identify small molecule antagonists of the retinoid-related orphan receptor gamma (ROR-gamma) signaling pathway (AID 1159521; further: nearly all actives have a fitted effect of over 50% in size; further: potency means the concentration at half of the fitted maximal effect)
How it was run: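 Readout: ONE-Glo luciferase luminescence, 30 min at room temperature. System: Tet-on RORγ CHO, RORE-LUC. Sequence: compound 2 h, doxycycline 1 uM final, 16 h at 37 C.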

[13] = qHTS assay to identify small molecule agonists of the AP-1 signaling pathway - cell viability counter screen (AID 1159525; calls by dose curve; further: nearly all actives have a fitted effect of over 55% in size)
How it was run: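 ME-180 AP-1-bla, 2500 cells/well, Opti-MEM + 0.5% dialyzed FBS; overnight 37 °C; cpd 15-pt titration, 5 h 37 °C; CellTiter-Glo 30 min RT; luminescence read; normalised to TOAB and DMSO controls.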

[14] = qHTS assay to identify small molecule agonists of the AP-1 signaling pathway (AID 1159526; calls by dose curve)
[15] = biological target: Retinoic acid receptor RXR-alpha (Homo sapiens) (UniProt P19793); test: qHTS assay to identify small molecule agonists of the RXR signaling pathway (AID 1159527; calls by dose curve; further: nearly all actives have a fitted effect of over 35% in size; further: potency means the concentration at half of the fitted maximal effect)
How it was run: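 Reporter activation is measured as beta-lactamase activity via FRET substrate cleavage (emission 460/530 nm) in HEK 293T cells expressing an RXR-alpha-driven bla construct, following 16 hr compound exposure at 37 C.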

[16] = qHTS assay to identify small molecule antagonists of the peroxisome proliferator-activated receptor delta (PPARd) signaling pathway - cell viability counter screen (AID 743213); further: nearly all actives have a fitted effect of over 50% in size
How it was run: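 In this counter screen, HEK293H cells carrying a UAS-beta-lactamase reporter are co-treated with test compounds and 300 nM L165041 (final) for 17 h at 37 C; cell viability is quantified by CellTiter-Glo luminescence.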

[17] = biological target: Bile acid receptor (Homo sapiens) (UniProt Q96RI1); test: qHTS assay to identify small molecule agonists of the farnesoid-X-receptor (FXR) signaling pathway (AID 743220; active means well fitted activation curve with a large enough effect in the signal ratio in the repeat runs, not every such curve was filed as active; the % refers to the signal ratio)
How it was run: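 Beta-lactamase reporter under UAS control in GeneBLAzer FXR HEK 293T cells (5000/well) measured with LiveBLAzer FRET substrate after 2 h at room temperature. Compound exposure lasted 16 h at 37C.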

[18] = biological target: Vitamin D3 receptor (Homo sapiens) (UniProt P11473); test: qHTS assay to identify small molecule antagonists of the vitamin D receptor (VDR) signaling pathway (AID 743223; active means well fitted inhibition curve with a large enough effect in the signal ratio in the repeat runs, not every such curve was filed as active; the % refers to the signal ratio)
How it was run: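 After VDR-bla cells are plated and left 4 h at 37C, DMSO-dissolved compounds and 3 nM (final) calcitriol agonist are added. Incubation continues 16 h at 37C; FRET beta-lactamase substrate then develops 2 h at room temperature.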

Chain of Retinoic acid receptor RXR-alpha (Homo sapiens) (P19793 whole entry, looked up): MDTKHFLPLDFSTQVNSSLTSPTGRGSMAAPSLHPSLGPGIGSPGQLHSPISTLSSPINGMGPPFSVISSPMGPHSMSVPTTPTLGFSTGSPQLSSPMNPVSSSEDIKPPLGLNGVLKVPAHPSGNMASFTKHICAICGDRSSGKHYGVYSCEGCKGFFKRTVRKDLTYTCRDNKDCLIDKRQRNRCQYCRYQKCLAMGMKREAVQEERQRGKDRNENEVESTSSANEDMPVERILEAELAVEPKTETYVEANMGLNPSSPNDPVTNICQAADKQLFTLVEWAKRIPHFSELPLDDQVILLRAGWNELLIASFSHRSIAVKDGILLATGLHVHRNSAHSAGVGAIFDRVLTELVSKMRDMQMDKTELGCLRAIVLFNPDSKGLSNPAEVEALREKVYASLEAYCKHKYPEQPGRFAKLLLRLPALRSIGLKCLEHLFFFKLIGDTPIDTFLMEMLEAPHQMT
Chain of Bile acid receptor (Homo sapiens) (Q96RI1 whole entry, looked up): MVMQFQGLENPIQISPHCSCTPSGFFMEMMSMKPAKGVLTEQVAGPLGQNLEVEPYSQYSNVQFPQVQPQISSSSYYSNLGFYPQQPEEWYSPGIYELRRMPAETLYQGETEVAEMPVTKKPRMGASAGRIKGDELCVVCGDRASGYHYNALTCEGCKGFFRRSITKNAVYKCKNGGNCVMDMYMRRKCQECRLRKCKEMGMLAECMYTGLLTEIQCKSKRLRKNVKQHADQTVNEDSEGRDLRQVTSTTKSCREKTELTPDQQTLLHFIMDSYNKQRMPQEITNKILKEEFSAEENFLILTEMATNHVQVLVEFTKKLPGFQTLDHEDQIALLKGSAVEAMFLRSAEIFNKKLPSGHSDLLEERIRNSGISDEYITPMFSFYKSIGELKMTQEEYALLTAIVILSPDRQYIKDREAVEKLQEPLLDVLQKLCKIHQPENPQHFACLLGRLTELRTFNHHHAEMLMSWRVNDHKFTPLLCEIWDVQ
Chain of Peroxisome proliferator-activated receptor delta (Homo sapiens) (Q03181 whole entry, looked up): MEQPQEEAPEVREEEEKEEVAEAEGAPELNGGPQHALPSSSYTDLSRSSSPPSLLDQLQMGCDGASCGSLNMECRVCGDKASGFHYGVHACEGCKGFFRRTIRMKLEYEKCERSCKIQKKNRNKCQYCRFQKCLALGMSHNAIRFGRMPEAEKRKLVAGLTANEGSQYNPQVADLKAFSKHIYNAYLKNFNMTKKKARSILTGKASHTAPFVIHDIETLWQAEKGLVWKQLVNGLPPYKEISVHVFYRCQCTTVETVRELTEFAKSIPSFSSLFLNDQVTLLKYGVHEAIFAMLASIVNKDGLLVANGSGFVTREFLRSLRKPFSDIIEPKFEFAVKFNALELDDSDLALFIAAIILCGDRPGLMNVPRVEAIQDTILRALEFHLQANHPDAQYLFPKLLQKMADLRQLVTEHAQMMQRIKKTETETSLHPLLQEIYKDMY
Chain of Vitamin D3 receptor (Homo sapiens) (P11473 whole entry, looked up): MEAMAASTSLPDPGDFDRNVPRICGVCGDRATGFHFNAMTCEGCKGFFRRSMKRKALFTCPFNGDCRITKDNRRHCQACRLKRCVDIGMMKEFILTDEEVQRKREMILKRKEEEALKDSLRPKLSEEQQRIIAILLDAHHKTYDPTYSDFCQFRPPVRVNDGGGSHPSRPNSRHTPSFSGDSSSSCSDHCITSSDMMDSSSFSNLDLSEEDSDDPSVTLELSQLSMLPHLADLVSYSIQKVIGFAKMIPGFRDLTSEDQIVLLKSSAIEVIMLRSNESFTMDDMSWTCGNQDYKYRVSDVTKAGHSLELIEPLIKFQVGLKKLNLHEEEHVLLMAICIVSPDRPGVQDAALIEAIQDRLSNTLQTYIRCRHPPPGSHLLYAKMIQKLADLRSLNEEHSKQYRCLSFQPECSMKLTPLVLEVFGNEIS

Row | SMILES | Potency [1] | Potency [2] | Potency [3] | Potency [4] | Potency [5] | Potency [6] | Potency [7] | Potency [8] | outcome [9] | Potency [10] | Potency [11] | Potency [12] | Potency [13] | Potency [14] | Potency [15] | Potency [16] | Potency [17] | Potency [18]
1 | NNCCc1ccccc1 | inactive | inactive | inactive | inactive | inactive | inactive | inactive | inactive | inactive | inactive | inactive | inactive | inactive | inactive | inactive | – | – | –
2 | CC(C(O)c1ccc(O)cc1)N1CCC(Cc2ccccc2)CC1 (stereo not given) | inactive | – | – | inactive | inactive | – | inactive | inactive | inactive | inactive | inactive | inactive | inactive | inactive | inactive | inactive | – | –
3 | O=C(Oc1ccccc1)c1ccccc1O | inactive | – | – | inactive | inactive | – | inactive | inactive | inactive | inactive | inactive | inactive | inactive | inactive | inactive | inactive | – | –
4 | CC(C)(c1ccccc1)c1ccc(Nc2ccc(C(C)(C)c3ccccc3)cc2)cc1 | inactive | – | – | inactive | inactive | – | inactive | inactive | – | inactive | inactive | 24.3 µM (active) and inactive | inactive | – | – | inactive | – | –
5 | COC(c1ccccc1)(c1ccccc1)[C@H](Oc1nc(C)cc(C)n1)C(=O)O | inactive | inactive | – | inactive | inactive | inactive | – | inactive | inactive | inactive | inactive | inactive | inactive | inactive | inactive | inactive | inactive | –
6 | CC(C)C(=O)c1c(C(C)C)nn2ccccc12 | inactive | – | inactive | inactive | inactive | – | inactive | inactive | inactive | inactive | inactive | – | inactive | inactive | 23.9 µM (active) | inactive | inactive | inactive
7 | BrC1CCC(Br)C(Br)CCC(Br)C(Br)CCC1Br (stereo not given) | 26.1 µM (active) | inactive | inactive | inactive and 20.8 µM (active) | inactive | inactive | 18.5 µM (active) | 16.5 µM (active) | – | inactive | 43.1 µM (active) | – | inactive | – | inactive | – | inactive | inactive
